Results on 8 compounds are retold here after PubChem BioAssay (NCATS).

Several values for one entry are separate records, joined by “and”; a condition that tells them apart may be missing. Equal values may be shown once. Results filed as inconclusive are left out. Activity calls are given as the source filed them. Unless noted, calls come from the whole dose curve.

Assay [1] can be described thus: Cell Viability - SK-N-SH (AID 435).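 Note: potency is the fitted concentration of half-maximal effect; compound exposure lasted 40 h at 37 °C.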 To be noted: SK-N-SH neuroblastoma cell viability qHTS. Put shortly:
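CellTiter-Glo ATP luminescence, 20 min RT read; cells pre-plated 5 hr, compound 40 hr at 37 °C, 1500 cells/well, complete medium. Normalized DMSO = 0, 100 uM tamoxifen = 100% inhibition; Hill-fit AC50.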

Assay [2] is described as follows: Cell Viability - NIH 3T3 (AID 541; active = well fitted curve in the direction sought with a large enough effect; an effect the other way counts as inactive or inconclusive;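 note: cells exposed to compound for 40 hours; plate controls were DMSO alone for no effect and tamoxifen positive control for full effect; nearly all actives have a fitted effect of over 25% in size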). As to conditions: NIH 3T3 cell viability, qHTS; activity change, negative = cytotoxicity: at 92.2 µM (top of the series). In outline: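 AC50 values reflect concentration-dependent loss of intracellular ATP in NIH 3T3 cells after 40 hr treatment in complete culture medium, quantified by luciferase-based luminescence.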
Assay [3] concerns the target Glucocorticoid receptor (Homo sapiens) (UniProt P04150). Briefly: qHTS assay for small molecule agonists of glucocorticoid receptor signaling (AID 588532; active = well fitted curve in the direction sought with a large enough effect in the signal ratio, with a control signal flat; the % refers to the signal ratio;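 note: 100% = dexamethasone at 0.1 µM and 0% = DMSO only wells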). To be noted: HeLa MMTV-bla, beta-lactamase ratio, agonist, 18 h; stronger effect = higher value; percent of dexamethasone control, DMSO zero. In outline: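 Cells were plated and rested 3-5 h at 37 C, compounds were added in titration and incubated 18 h, then CCF4 substrate was loaded for 2 h at RT before reading blue/green fluorescence. EC50 came from Hill-equation fitting.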

Assay [4] shares this target. Kind of assay: qHTS assay for small molecule antagonists of glucocorticoid receptor signaling (AID 588533; active = well fitted inhibition curve with a large enough effect in the signal ratio, with a control signal flat, not every such curve was filed as active; the % refers to the signal ratio; note: % is set by controls: 0 for no effect and ±100 for the full control effect). As to conditions: HeLa MMTV-bla, GRE beta-lactamase ratio, antagonist mode, 18 h; series mostly up to 76.8 µM. Put shortly: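 Antagonist-mode qHTS: compound titrations added to GRE-bla HeLa cells, then dexamethasone 2 nM final; 18 h, 37 C. CCF4 FRET fluorescence normalized to dexamethasone and DMSO; IC50 from Hill fit.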
On the technique in general: Quantitative high-throughput screening tests each substance at several concentrations.

Assay [5] concerns the target Peroxisome proliferator-activated receptor delta (Homo sapiens) (UniProt Q03181). Kind of assay: qHTS assay for small molecule agonists of peroxisome proliferator-activated receptor delta signaling (AID 588534).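 Note: 0% = DMSO basal wells and 100% = positive control agonist at 10 µM.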 As to conditions: HEK293T PPARdelta-UAS-bla, beta-lactamase ratio, 18 h; series mostly up to 76.7 µM. In outline:
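Reporter cells were plated and held 5 hrs at 37 C before compounds were added. After 18 hrs at 37 C, CCF4 dye was loaded for 2 hrs at RT and fluorescence measured.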

Assay [6] in a line: qHTS assay for small molecule antagonists of peroxisome proliferator-activated receptor delta signaling (AID 588535; active = well fitted inhibition curve with a large enough effect in the signal ratio, with a control signal flat, not every such curve was filed as active; the % refers to the signal ratio;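 for max response: cells co-treated with a PPAR-delta agonist as stimulator during compound exposure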). As to conditions: HEK293T PPARd-UAS-bla, beta-lactamase FRET ratio, 18 h; 460 nm channel. In outline:
(§1)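 Cells were seeded at 4000 per well in assay medium containing 2% charcoal/dextran FBS and held 5 hrs at 37 C. Compounds were then added for 18 hrs. CCF4 substrate was applied for 2 hrs at room temperature before fluorescence reading.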

Assay [7] addresses Peroxisome proliferator-activated receptor delta (Homo sapiens) (UniProt Q03181). The assay is described as above. As to conditions: HEK293T PPARd-UAS-bla, beta-lactamase FRET ratio, 18 h; series mostly up to 76.7 µM. Put shortly:
as §1

In assay [8] the target is Peroxisome proliferator-activated receptor gamma (Homo sapiens) (UniProt P37231). Briefly: qHTS assay for small molecule antagonists of peroxisome proliferator-activated receptor gamma signaling (AID 588537; active = well fitted inhibition curve with a large enough effect in the signal ratio, with a control signal flat, not every such curve was filed as active; the % refers to the signal ratio;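 note: reporter cells co-stimulated with 50 nM rosiglitazone agonist during compound treatment; % of control where 0% means no effect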). As to conditions: HEK293 PPARg-UAS-bla, beta-lactamase ratio, antagonist mode; series mostly up to 76.8 µM. Put shortly: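 Step one: plate 3000 HEK293 UAS-bla cells per well in medium with 1% stripped serum and hold 6-6.5 h at 37 C. Step two: add compound and 50 nM agonist for 16 h. Step three: CCF4 loading, fluorescence read.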

In assay [9] the target is Vitamin D3 receptor (Homo sapiens) (UniProt P11473). Briefly: qHTS assay for small molecule antagonists of vitamin D receptor signaling (AID 588541).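 Note: receptor activated by calcitriol during compound treatment; % is set by controls: 0 for no effect and ±100 for the full control effect.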 As to conditions: HEK293T VDR-UAS-bla, beta-lactamase ratio, antagonist mode; series mostly up to 76.7 µM. Put shortly: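 VDR-UAS-bla HEK293T cells in 2% charcoal-stripped FBS were stimulated with 1-alpha,25-dihydroxyvitamin D3 (3 nM final) plus compound for 16 h at 37 C. The beta-lactamase CCF4 readout was normalized to 50 nM agonist and DMSO, and Hill fits gave IC50.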

Assay [10] concerns the target Thyroid hormone receptor beta (Homo sapiens) (UniProt P10828). Briefly: qHTS assay for small molecule antagonists of thyroid hormone receptor beta signaling (AID 588547; active = well fitted inhibition curve with a large enough effect in the signal ratio, with a control signal flat, not every such curve was filed as active; the % refers to the signal ratio;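 note: cells stimulated with 0.4 nM T3 agonist during compound exposure; % is set by controls: 0 for no effect and ±100 for the full control effect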). As to conditions: TR-UAS-bla HEK293, beta-lactamase ratio, antagonist mode, 18 h. In outline: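 TR-UAS-bla GripTite HEK293 cells in 2% charcoal/dextran FBS medium; compounds 0.59 nM to 92 uM with T3 at 0.4nM final, 18 h at 37 C. Beta-lactamase read by CCF4 fluorescence (460/530 nm); Hill fits gave IC50 and efficacy.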

A short description of assay [11]: qHTS assay for small molecule agonists of the antioxidant response element (ARE) signaling pathway (AID 651741; active = well fitted activation curve with a large enough effect in the signal ratio; the % refers to the signal ratio; note: potency is the fitted concentration of half-maximal effect; for activation: % of control where 0% means no effect). As to conditions: HepG2 ARE-bla reporter, beta-lactamase FRET ratio, 16 h; series mostly up to 96 µM. Put shortly: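 HepG2 ARE-bla cells plated at 2,000 cells/well and incubated 5 h at 37 C/5% CO2 received 23 nL compound in DMSO. After 16 h at 37 C, LiveBLAzer B/G FRET substrate was applied for 2 h at room temperature and fluorescence read.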

The nature of assay [12]: qHTS assay for small molecule activators of the nuclear factor-kappa B (NF-kB) signaling pathway (AID 651749; active = well fitted activation curve with a large enough effect in the signal ratio; the % refers to the signal ratio; note: % of control where 0% means no effect). To be noted: NF-kB-bla ME-180 cells, beta-lactamase FRET ratio, 16 h; stronger effect = higher value. In outline: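 Incubation lasted 16 hr at 37C in 5% CO2 after 23 nL compound addition to ME-180 NF-kB-bla cells. Activation appears as beta-lactamase-mediated FRET loss.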

Assay [13] can be described thus: qHTS assay for small molecule agonists of the antioxidant response element (ARE) signaling pathway measured by Nrf2-dependant transcriptional activity (AID 720636; active = well fitted curve in the direction sought with a large enough effect in the repeat runs; an effect the other way counts as inactive or inconclusive; note: % of control where 0% means no effect). As to conditions: ARE-luc HepG2, Nrf2 luciferase reporter, 16 h; series mostly up to 92.4 µM. Put shortly: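 Attachment 6 hr at 37 C, then compound versus DMSO vehicle for 16 hr in ARE-luc HepG2 cells (1% dialyzed FBS); luminescence recorded 30 min after ONE-Glo addition at room temperature.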

A short description of assay [14]: Cell Viability - H-4-II-E (AID 543; active = well fitted curve in the direction sought with a large enough effect; an effect the other way counts as inactive or inconclusive;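 note: cells exposed to compound for 40 hours; % is set by controls: 0 for no effect and ±100 for the full control effect; nearly all actives have a fitted effect of over 35% in size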). As to conditions: H-4-II-E rat hepatoma viability; series mostly up to 92.2 µM. Put shortly:
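Here, cytotoxicity is measured in the rat hepatoma line H-4-II-E as loss of intracellular ATP after 40 hr compound treatment, detected by luciferase luminescence.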

Assay [15] addresses Estrogen receptor (Homo sapiens) (UniProt P03372). Kind of assay: qHTS assay for small molecule antagonists of estrogen receptor alpha signaling (AID 588513; active = well fitted curve in the direction sought with a large enough effect in the signal ratio, with a control signal flat, not every such curve was filed as active; the % refers to the signal ratio; note: % is set by controls: 0 for no effect and ±100 for the full control effect). As to conditions: ER-alpha-UAS-bla HEK293, beta-lactamase ratio, antagonist mode; series mostly up to 76.9 µM. In outline: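 Beta-lactamase reporter, antagonist mode, HEK 293 GripTite cells; 0.5nM E2 stimulus, 18 h, 37 C; CCF4 dye 2 h RT; fluorescence. IC50 and efficacy from Hill fits, normalized to E2 and DMSO.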

Assay [16] has the same target. Kind of assay: qHTS assay for small molecule agonists of estrogen receptor alpha signaling (AID 588514).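 Note: 0% = vehicle only and 100% = reference agonist; nearly all actives have a fitted effect of over 70% in size.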 As to conditions: ER-alpha-UAS-bla HEK293, beta-lactamase ratio, 18 h; series mostly up to 76.8 µM. In outline:
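Reporter-gene assay. […] controls beta-lactamase in HEK 293 GripTite cells; after 18 hrs with compound, CCF4 substrate is added for 2 hrs and fluorescence is read.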

A short description of assay [17]: qHTS assay for small molecule disruptors of the mitochondrial membrane potential - 1 hr assay (AID 651754). Note: nearly all actives have a fitted effect of over 35% in size. Note: potency is the fitted concentration of half-maximal effect. As to conditions: series mostly up to 92.2 µM. In outline: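 Steps: seed HepG2 cells and let attach overnight; pin-transfer compound or vehicle; incubate 1 hr at 37C; add Mito-MPS dye for 30 min; read two-channel fluorescence for monomer and aggregate forms.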

The target of assay [18] is Nuclear receptor ROR-gamma (Homo sapiens) (UniProt P51449). Briefly: qHTS assay for small molecule antagonists of the retinoid-related orphan receptor gamma (ROR-gamma) signaling pathway (AID 651802; active = well fitted curve in the direction sought with a large enough effect; an effect the other way counts as inactive or inconclusive;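 note: CHO cells with doxycycline-induced ROR-gamma expression; luciferase reporter luminescence driven by ROR response element; % is set by controls: 0 for no effect and ±100 for the full control effect; nearly all actives have a fitted effect of over 60% in size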). To be noted: ROR-gamma antagonist cell reporter assay; series mostly up to 92.2 µM. In outline: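 Antagonism is scored as a fall in luminescence from a RORE-luciferase reporter in CHO cells expressing ROR under a TET-inducible promoter, measured 16hr after doxycycline induction in the presence of compound.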

The nature of assay [19]: MultiTox-Fluor Cytotoxicity Assay - LYMP1-001 - Live Cells (AID 947; active = well fitted curve in the direction sought with a large enough effect; an effect the other way counts as inactive or inconclusive;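 note: 0% = DMSO only and full inhibition = tetraoctylammonium bromide control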). To be noted: LYMP1-001 lymphoblastoid cells, live-cell protease fluorescence viability; series mostly up to 92.2 µM.
Assay [20] in a line: qHTS assay for small molecule disruptors of the mitochondrial membrane potential - 5 hr assay (AID 651755). Note: nearly all actives have a fitted effect of over 40% in size. Note: potency is the fitted concentration of half-maximal effect. To be noted: JC-1-type ratio dye; series mostly up to 92.2 µM. In outline:
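HepG2 cells (2,000/well), attached overnight, exposed to compound 5 hr at 37C, then Mito-MPS dye 30 min. Fluorescence read for monomers (490/535 nm) and aggregates (540/590 nm).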

Sequence of Peroxisome proliferator-activated receptor gamma (Homo sapiens) (P37231 whole entry, looked up): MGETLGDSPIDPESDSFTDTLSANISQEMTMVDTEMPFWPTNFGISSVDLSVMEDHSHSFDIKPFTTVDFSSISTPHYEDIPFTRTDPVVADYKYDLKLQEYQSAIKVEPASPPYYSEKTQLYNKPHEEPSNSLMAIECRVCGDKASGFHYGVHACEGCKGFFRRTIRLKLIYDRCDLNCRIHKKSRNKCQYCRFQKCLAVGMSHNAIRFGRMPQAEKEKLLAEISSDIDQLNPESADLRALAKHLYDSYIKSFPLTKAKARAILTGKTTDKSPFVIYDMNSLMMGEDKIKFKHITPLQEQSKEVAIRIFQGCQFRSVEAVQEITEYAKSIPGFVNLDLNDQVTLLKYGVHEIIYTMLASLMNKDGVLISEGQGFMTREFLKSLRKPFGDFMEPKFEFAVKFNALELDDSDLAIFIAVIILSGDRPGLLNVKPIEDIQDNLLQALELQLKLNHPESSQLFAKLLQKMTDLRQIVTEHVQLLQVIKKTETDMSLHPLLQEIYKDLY
Sequence of Thyroid hormone receptor beta (Homo sapiens) (P10828 whole entry, looked up): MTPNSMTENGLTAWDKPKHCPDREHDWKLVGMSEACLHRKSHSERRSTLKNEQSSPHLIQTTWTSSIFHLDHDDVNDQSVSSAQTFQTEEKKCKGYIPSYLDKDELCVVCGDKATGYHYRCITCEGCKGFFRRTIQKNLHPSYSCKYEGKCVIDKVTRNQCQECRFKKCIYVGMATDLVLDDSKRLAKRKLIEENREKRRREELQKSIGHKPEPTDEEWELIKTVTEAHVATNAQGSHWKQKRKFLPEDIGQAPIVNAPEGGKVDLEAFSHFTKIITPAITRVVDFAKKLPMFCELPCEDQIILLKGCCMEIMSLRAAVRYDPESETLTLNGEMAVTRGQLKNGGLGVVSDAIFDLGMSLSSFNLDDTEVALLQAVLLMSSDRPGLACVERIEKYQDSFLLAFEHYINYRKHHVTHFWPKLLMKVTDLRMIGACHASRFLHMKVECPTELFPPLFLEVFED
Sequence of Estrogen receptor (Homo sapiens) (P03372 whole entry, looked up): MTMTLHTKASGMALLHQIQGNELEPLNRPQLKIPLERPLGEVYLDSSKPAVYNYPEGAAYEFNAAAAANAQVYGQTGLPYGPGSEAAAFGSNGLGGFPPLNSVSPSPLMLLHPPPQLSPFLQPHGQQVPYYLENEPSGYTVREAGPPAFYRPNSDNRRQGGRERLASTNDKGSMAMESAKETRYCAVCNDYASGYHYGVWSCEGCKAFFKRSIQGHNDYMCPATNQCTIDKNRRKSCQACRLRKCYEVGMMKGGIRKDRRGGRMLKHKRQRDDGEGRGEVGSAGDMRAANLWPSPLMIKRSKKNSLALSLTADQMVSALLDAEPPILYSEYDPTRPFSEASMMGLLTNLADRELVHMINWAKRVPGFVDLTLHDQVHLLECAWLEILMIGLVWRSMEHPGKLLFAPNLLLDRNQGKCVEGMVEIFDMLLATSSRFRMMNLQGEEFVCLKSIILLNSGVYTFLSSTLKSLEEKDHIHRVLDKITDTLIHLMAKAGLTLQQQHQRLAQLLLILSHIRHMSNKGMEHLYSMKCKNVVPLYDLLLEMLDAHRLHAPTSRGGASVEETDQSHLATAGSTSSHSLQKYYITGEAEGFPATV
Sequence of Glucocorticoid receptor (Homo sapiens) (P04150 whole entry, looked up): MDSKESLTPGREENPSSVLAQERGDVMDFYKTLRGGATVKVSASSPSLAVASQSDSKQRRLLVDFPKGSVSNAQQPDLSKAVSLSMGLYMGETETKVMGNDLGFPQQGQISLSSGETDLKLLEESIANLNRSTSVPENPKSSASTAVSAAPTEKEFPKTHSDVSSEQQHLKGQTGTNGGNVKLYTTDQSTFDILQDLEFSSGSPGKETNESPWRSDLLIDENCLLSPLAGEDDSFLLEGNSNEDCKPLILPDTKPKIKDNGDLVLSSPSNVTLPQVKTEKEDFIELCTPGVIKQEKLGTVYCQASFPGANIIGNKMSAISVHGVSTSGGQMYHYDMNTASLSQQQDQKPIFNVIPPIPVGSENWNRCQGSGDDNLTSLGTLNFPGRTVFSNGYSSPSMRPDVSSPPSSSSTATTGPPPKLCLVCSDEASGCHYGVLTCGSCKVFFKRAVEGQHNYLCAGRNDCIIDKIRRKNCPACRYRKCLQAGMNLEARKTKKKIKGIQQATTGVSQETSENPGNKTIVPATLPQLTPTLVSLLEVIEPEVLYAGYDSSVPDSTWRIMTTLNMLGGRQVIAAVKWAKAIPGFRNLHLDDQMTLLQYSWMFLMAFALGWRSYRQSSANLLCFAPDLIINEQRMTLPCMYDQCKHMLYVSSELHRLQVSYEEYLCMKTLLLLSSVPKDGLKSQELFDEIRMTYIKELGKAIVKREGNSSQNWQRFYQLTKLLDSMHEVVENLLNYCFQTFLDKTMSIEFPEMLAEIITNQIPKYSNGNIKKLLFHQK
Sequence of Peroxisome proliferator-activated receptor delta (Homo sapiens) (Q03181 whole entry, looked up): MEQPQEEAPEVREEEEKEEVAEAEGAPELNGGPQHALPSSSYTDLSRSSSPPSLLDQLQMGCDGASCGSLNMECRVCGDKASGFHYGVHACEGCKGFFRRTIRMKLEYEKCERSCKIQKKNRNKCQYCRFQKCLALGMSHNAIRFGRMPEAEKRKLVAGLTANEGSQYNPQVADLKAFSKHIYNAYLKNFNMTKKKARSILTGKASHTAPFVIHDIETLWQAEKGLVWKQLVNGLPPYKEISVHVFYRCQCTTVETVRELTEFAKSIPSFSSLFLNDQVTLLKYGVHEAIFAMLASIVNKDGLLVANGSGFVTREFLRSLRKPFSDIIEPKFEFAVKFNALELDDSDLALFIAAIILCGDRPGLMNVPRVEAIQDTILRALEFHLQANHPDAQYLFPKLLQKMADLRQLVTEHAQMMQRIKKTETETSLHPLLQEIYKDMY
Sequence of Nuclear receptor ROR-gamma (Homo sapiens) (P51449 whole entry, looked up): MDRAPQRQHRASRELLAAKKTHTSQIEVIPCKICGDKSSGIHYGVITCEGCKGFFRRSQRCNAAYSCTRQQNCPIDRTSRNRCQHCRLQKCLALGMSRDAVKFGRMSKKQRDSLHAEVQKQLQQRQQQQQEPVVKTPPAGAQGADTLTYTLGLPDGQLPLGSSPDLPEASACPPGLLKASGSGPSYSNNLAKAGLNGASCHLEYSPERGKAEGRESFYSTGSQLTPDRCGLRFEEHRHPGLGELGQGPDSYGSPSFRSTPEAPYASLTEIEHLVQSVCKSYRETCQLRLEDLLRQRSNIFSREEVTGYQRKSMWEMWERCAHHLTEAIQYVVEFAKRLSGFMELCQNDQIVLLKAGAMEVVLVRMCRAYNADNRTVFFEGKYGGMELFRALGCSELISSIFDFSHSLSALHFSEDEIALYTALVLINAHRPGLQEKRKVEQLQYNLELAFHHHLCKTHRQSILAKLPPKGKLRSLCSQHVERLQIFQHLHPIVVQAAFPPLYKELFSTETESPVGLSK
Sequence of Vitamin D3 receptor (Homo sapiens) (P11473 whole entry, looked up): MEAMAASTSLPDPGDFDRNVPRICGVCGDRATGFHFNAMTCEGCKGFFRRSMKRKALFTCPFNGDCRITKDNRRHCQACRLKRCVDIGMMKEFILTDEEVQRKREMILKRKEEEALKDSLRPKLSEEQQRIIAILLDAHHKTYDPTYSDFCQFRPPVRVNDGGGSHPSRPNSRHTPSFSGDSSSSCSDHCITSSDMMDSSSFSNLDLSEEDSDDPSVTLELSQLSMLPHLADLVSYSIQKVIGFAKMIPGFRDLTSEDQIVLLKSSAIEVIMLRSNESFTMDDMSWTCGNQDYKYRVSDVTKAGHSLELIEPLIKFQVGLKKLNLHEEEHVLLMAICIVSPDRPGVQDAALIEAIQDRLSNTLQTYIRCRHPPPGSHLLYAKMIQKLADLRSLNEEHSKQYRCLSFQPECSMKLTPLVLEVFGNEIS

Take `CC(C)(C)c1ccccc1O`: the Potency in assay [1] is > 92 µM (inactive). Besides, the Potency result in assay [2], in assay [8], in [11] and in assay [13] was “inactive” each time. The activation in assay [3] is 2.08% (inactive) and 7.02% (inactive); in [12] it was -0.0104% (inactive) and -1.11% (inactive). For the same compound, the result in [4], in [5], in assay [7] and in assay [9] was inactive. The max response in assay [6] is 11% and 14.4%. Further, in assay [10], the activity change % (negative = inhibition) is 3.5% (inactive) and 10.7% (inactive).
Take `O=[N+]([O-])c1ccc2c3c(cccc13)CC2`: the Potency entry in assay [14], in assay [15], in [16], in assay [8], in assay [18] and in assay [13] was “inactive” in each case. Also, the activation in assay [3] was -4.28% (inactive) and -4.51% (inactive); in assay [12], -1.76% (inactive) and -1.52% (inactive). In addition, the outcome in assay [4], in assay [5], in [7] and in [9] was inactive. The max response in assay [6] came to 24.6%. The activity change % (negative = inhibition) in assay [10] is -2.33% (inactive) and 7.31% (inactive). The Potency in [17] was 37.6 µM (active).
In the case of `CCSC(=O)N1CCCCCC1`, the Potency entry in assay [2], in [15], in [16], in [8], in assay [17] and in [20] was “inactive” throughout. The Potency entry in assay [18] and in assay [13] was “inactive” each time. Besides, the call in assay [19], in [5], in [7] and in assay [9] was inactive. Moreover, the max response in [6] is -18%. In assay [10], the activity change % (negative = inhibition) was -3.1% (inactive) and -10.9% (inactive). The Potency in assay [11] is 66.8 µM (active). For the same compound, in assay [12], the activation was 0.506% (inactive) and -0.843% (inactive).
`C=CCCC#N`: the Potency in assay [1] was > 92 µM (inactive). Also, the Potency entry in assay [14], in assay [15], in assay [16], in [20] and in [13] was “inactive” each time. Besides, the compound was called inactive in assay [19], in assay [5] and in assay [9]. Moreover, the activation in [3] is -1.36% (inactive); in assay [12], 0.189% (inactive). Further, the activity change % (negative = inhibition) in assay [10] is 9.59% (inactive).
Take `ClCc1ccccn1`: the Potency in [1] is > 92 µM (inactive). Also, the Potency entry in assay [2], in [14], in assay [15], in assay [16], in assay [8] and in assay [11] was “inactive” throughout. Also, the Potency entry in assay [17], in assay [20], in [18] and in assay [13] was “inactive” in each case. Besides, the compound was called inactive in assay [19], in assay [4], in [5], in assay [7] and in [9]. Besides, the activation in assay [3] is 7.32% (inactive) and 6.72% (inactive). Also, the max response in [6] is 3.34%. Moreover, the activity change % (negative = inhibition) in [10] was -1.68% (inactive).
For the compound `C=CC=O`, the Potency result in assay [2], in [14], in assay [18] and in assay [13] was “inactive” throughout. Also, the outcome in assay [19], in assay [4], in [5], in assay [7] and in assay [9] was inactive. Further, the figures for the activation in assay [3] and in [12] were -2.21% (inactive) and -0.542% (inactive), respectively. Besides, the max response in [6] amounted to 40.7%. The activity change % (negative = inhibition) in [10] is 2.84% (inactive). In addition, in assay [11], the Potency is 47.3 µM (active).
For the compound `O=[N+]([O-])c1ccc(Cl)cc1`, the Potency in assay [1] was > 92 µM (inactive). For the same compound, the Potency result in assay [2], in [14], in assay [11], in assay [17], in [20] and in assay [18] was “inactive” throughout. In [13], the Potency result was “inactive”. For the same compound, the result in assay [19] and in [9] was inactive. Moreover, the activation was -1.26% (inactive) and -4.41% (inactive) in [3]; -0.791% (inactive) and -0.89% (inactive) in assay [12]. For the same compound, the activity change % (negative = inhibition) in assay [10] is 3.07% (inactive) and -2.63% (inactive).
As for `Nc1c(Cl)cc([N+](=O)[O-])cc1Cl`, the Potency in [1] was > 92 µM (inactive); in assay [17], 29.8 µM (active); in [20], 42.2 µM (active). In addition, the Potency entry in assay [2], in assay [15], in assay [16], in [8] and in assay [13] was “inactive” in each case. Moreover, the call in [19], in assay [4], in [5], in [7] and in [9] was inactive. For the same compound, the activation in assay [3] was -0.898% (inactive); in assay [12] it was 0.598% (inactive) and -4.6% (inactive). Besides, the max response in assay [6] was 8.87% and 11.4%. Also, in [10], the activity change % (negative = inhibition) is 16.2% (inactive) and 3.97% (inactive).
